The source of these data is the supplement of paper PMC3616981.

± gives the standard deviation of the averaged measurements.

Compound in this assay: CC(C)c1cccc(C(C)C)c1N1C(=O)c2ccc(O)cc2C1=O
Put plainly: BioMAP readout fold decrease vs vehicle (vehicle/treated); higher = stronger decrease of the readout vs vehicle (values <1 mean increase). Here is the method: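 BioSeek BioMAP human primary cell (co-)culture systems (3C, 4H, LPS, SAg, BE3C, CASM3C, hDFCGF, KF3CT) treated with 5HPP-33 at 1.48, 4.44, 13.3 and 40 µM. Read-outs are protein levels by ELISA, proliferation and SRB total protein. Duplicate rows per assay are averaged as replicates. Tested in ToxCast Phase II for this study; exposure time not stated.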
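Note: Co-cultures of keratinocytes, bronchial epithelial and smooth muscle cells, fibroblasts, HUVECs and PBMCs under stimuli like LPS, TNF-α, IFN-γ, IL-1β, TGF-β or EGF, SRB reflecting cytotoxicity.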

Turning to hDFCGF_Proliferation, the “BioMAP readout fold decrease” value by setting is: (1.48 µM) 1.22 ± 0.13; (4.44 µM) 2.66 ± 0.091; (13.3 µM) 4.594 ± 0.011; (40 µM) 12.1 ± 0.038.
For CASM3C_Thrombomodulin the same measures were 0.989 ± 0.031, 0.942 ± 0.049, 0.956 ± 0.031 and 1.23 ± 0.078.
For BE3C_tPA the same measures were 0.995 ± 0.012, 0.805 ± 0.042, 1.1 ± 0.071 and 1.59 ± 0.073.
For hDFCGF_EGFR the same measures were 1.0619 ± 0.00028, 1.02 ± 0.028, 1.19 ± 0.025 and 1.291 ± 0.0087.
In the case of KF3CT_ICAM1, the “BioMAP readout fold decrease” value was determined as 0.999 ± 0.092 (1.48 µM), 1.03 ± 0.037 (4.44 µM), 0.9245 ± 0.0078 (13.3 µM) and 1.08 ± 0.062 (40 µM).
For CASM3C_MCP1 the same measures were 1.07 ± 0.045, 1.137 ± 0.0029, 1 ± 0.016 and 0.9734 ± 0.002.
Regarding LPS_VCAM1, the “BioMAP readout fold decrease” value runs as follows: (1.48 µM) 1.14 ± 0.055; (4.44 µM) 1.55 ± 0.14; (13.3 µM) 2.13 ± 0.16; (40 µM) 3.55 ± 0.13.
In the case of LPS_PGE2, the “BioMAP readout fold decrease” value by setting is: (1.48 µM) 0.966 ± 0.071; (4.44 µM) 0.863 ± 0.057; (13.3 µM) 0.841 ± 0.037; (40 µM) 0.776 ± 0.044.
For the target hDFCGF_MIG, the “BioMAP readout fold decrease” value by setting is: (1.48 µM) 1.01 ± 0.012; (4.44 µM) 1.01 ± 0.0026; (13.3 µM) 1.02 ± 0.027; (40 µM) 1.42 ± 0.031.
For KF3CT_MMP9 the same measures were 0.991 ± 0.0099, 1.17 ± 0.028, 1.45 ± 0.081 and 4.32 ± 0.16.
